For one compound, Potency and outcome results are on record in PubChem BioAssay (NCATS).

Assay [1] can be described thus: Cell Viability - LYMP2-004 (AID 966). Note: nearly all actives have a fitted effect of over 65% in size. A digest of the protocol: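 Acute toxicity is scored as a concentration-dependent drop in intracellular ATP, quantified by luciferase luminescence, in human lymphoblastoid cells exposed to compound for 24 hr. AC50 derives from Hill-equation modelling.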
The nature of assay [2]: Cell Viability - LYMP2-005 (AID 967). Note: series mostly up to about 92 µM. In a few lines: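 qHTS viability screen in LYMP2-005 cells: 24 h at 37 C with compound, ATP luminescence via CellTiter-Glo, AC50 from Hill curves.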
A short description of assay [3]: Cell Viability - LYMP2-009 (AID 968). Note: series mostly up to about 92 µM; nearly all actives have a fitted effect of over 55% in size.
Assay [4] can be described thus: Cell Viability - LYMP2-011 (AID 969). Note: nearly all actives have a fitted effect of over 60% in size. In a few lines:
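Acute toxicity is scored as a concentration-dependent drop in intracellular ATP of a human lymphoblastoid line after 24 hr treatment. Values are AC50s modeled with the Hill equation.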

Assay [5] can be described thus: Cell Viability - LYMP2-013 (AID 970). Note: series mostly up to about 92 µM; nearly all actives have a fitted effect of over 55% in size. In a few lines: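 Acute toxicity was measured in human lymphoblastoid cells (2500/well) exposed to compound titrations for 24 hr, with ATP luminescence (CellTiter-Glo) as read-out and AC50 fitted by Hill equation.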
The nature of assay [6]: Cell Viability - LYMP2-015 (AID 971). Note: nearly all actives have a fitted effect of over 55% in size. A digest of the protocol:
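Acute toxicity was scored as a concentration-dependent drop in intracellular ATP in lymphoblastoid cells after 24 hr compound exposure in complete medium. Detection used CellTiter-Glo luciferase luminescence.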

Assay [7] can be described thus: Cell Viability - LYMP2-023 (AID 975).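 Note: cellular ATP measured by luciferase luminescence as viability proxy; series mostly up to about 92 µM; cells exposed to compound for 24 hours at 37 °C; nearly all actives have a fitted effect of over 55% in size.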 A digest of the protocol:
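Concentration-dependent drop in intracellular ATP measures acute cytotoxicity in a human lymphoblastoid line treated for 24 hours in complete culture medium. AC50 values are taken from Hill-equation fits of qHTS data.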

Assay [8] in a line: Cell Viability - LYMP2-025 (AID 976). Note: series mostly up to about 92 µM. A digest of the protocol:
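In qHTS format, LYMP2-025 lymphoblastoid cells in complete culture medium received compound for 24 hr; ATP-based CellTiter-Glo signal gave viability, with AC50 derived by Hill equation.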

Assay [9] is described as follows: Cell Viability - LYMP2-002 (AID 977).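 Note: series mostly up to about 92 µM; compound exposure lasted 24 h at 37 °C.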 In a few lines: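 Cytotoxicity is scored as concentration-dependent loss of cellular ATP in a human lymphoblastoid line after 24 hr compound treatment at 37 C. AC50 is obtained by modelling concentration-response data with the Hill equation.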
Assay [10] in a line: Cell Viability - LYMP2-006 (AID 978). Note: series mostly up to about 92 µM; nearly all actives have a fitted effect of over 60% in size. A digest of the protocol: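 Concentration-dependent loss of intracellular ATP in a human lymphoblastoid line after 24 hr treatment at 37 C was measured by CellTiter-Glo luminescence, with AC50 values obtained from standard Hill-equation modelling.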
Assay [11] is described as follows: Cell Viability - LYMP2-007 (AID 979).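 Note: cells exposed to compound for 24 h before reading; nearly all actives have a fitted effect of over 60% in size.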 A digest of the protocol:
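Acute toxicity is scored as a concentration-dependent fall in intracellular ATP in human lymphoblastoid cells treated 24 hr at 37 C, measured by luciferase luminescence; Hill-equation modelling yields AC50.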

Assay [12] in a line: Cell Viability - LYMP2-008 (AID 980). Note: nearly all actives have a fitted effect of over 60% in size. In a few lines:
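Acute cytotoxicity is scored as concentration-dependent loss of cellular ATP in a human lymphoblastoid line after 24 hr treatment at 37 C. ATP is quantified by luciferase luminescence.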

A short description of assay [13]: Cell Viability - LYMP2-012 (AID 982).
Assay [14] is described as follows: Cell Viability - LYMP2-014 (AID 983). Note: series mostly up to about 92 µM; nearly all actives have a fitted effect of over 50% in size. A digest of the protocol:
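Decrease in intracellular ATP after 24 hr treatment at 37 C, measured by luciferase luminescence, indicated cytotoxicity. Concentration-response data were fitted with the standard Hill equation to give AC50.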

Assay [15] can be described thus: Cell Viability - LYMP2-016 (AID 984). A digest of the protocol: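 Acute toxicity in a Coriell human lymphoblastoid line is scored as loss of intracellular ATP over 24 h of treatment in complete medium. CellTiter-Glo signal is fitted across concentrations with the Hill equation to give AC50.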
A short description of assay [16]: Cell Viability - LYMP2-018 (AID 985).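 Note: compound exposure lasted 24 hr at 37 °C; nearly all actives have a fitted effect of over 50% in size.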 A digest of the protocol: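 Acute cytotoxicity is scored as a concentration-dependent drop in intracellular ATP after 24 hr exposure of the lymphoblastoid line in complete culture medium, measured by luciferase luminescence. Potency is expressed as AC50 from Hill modelling.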
Assay [17] is described as follows: Cell Viability - LYMP2-020 (AID 986). In a few lines:
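Acute cytotoxicity in a human lymphoblastoid line is scored as a concentration-dependent fall in cellular ATP after 24 hr at 37 C in complete medium. The positive control is tetraoctylammonium bromide, and potency is given as Hill-fit AC50.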

A short description of assay [18]: Cell Viability - LYMP2-024 (AID 988). Note: nearly all actives have a fitted effect of over 60% in size. A digest of the protocol:
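Acute toxicity is measured as concentration-dependent loss of intracellular ATP in a human lymphoblastoid line treated 24 hours at 37 C. Luciferase luminescence quantifies ATP; AC50 values come from standard Hill-equation modelling.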

Assay [19] can be described thus: Cell Viability - LYMP2-026 (AID 989). Note: nearly all actives have a fitted effect of over 50% in size. A digest of the protocol:
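Concentration-dependent loss of intracellular ATP in human lymphoblastoid cells after 24 hr at 37 C, quantified by luciferase luminescence. AC50 derived from standard Hill equation.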

The nature of assay [20]: Cell Viability - LYMP1-002 - Assay at 24 hr (AID 993). A digest of the protocol:
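qHTS, LYMP1-002 lymphoblastoid, 24 h cpd, 37 C, CellTiter-Glo ATP luminescence; AC50 via Hill eq.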

A short description of assay [21]: qHTS Assay for Identification of Small Molecule Inducers of Hypoxia Response (AID 2120; active = well fitted curve in the direction sought with a large enough effect in the signal ratio, with a control signal flat, not every such curve was filed as active; inconclusive = small, poorly fitted or top-dose-only effect, or a change in a side signal; inactive = no such curve, though single readings can be large or run the other way; the % refers to the signal ratio). In a few lines:
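Induction of beta-lactamase reporter activity was measured in CellSensor HRE-bla ME-180 cells after 17 h compound treatment at 37 degrees C, using CCF4 substrate and the 460nm/530nm emission ratio to derive AC50 values.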
(In general: In qHTS, concentration-response curves come from the screen itself.)

In assay [22] the target is Estrogen receptor (Homo sapiens) (UniProt P03372). Briefly: qHTS assay for small molecule antagonists of estrogen receptor alpha signaling (AID 588513; active = well fitted curve in the direction sought with a large enough effect in the signal ratio, with a control signal flat, not every such curve was filed as active; inconclusive = small, poorly fitted or top-dose-only effect, or effect the other way, or a change in a side signal; inactive = no such curve, though single readings can be large or run the other way; the % refers to the signal ratio; note: potency is the fitted concentration of half-maximal effect). A digest of the protocol: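 Cells were plated at 5000/well and incubated 4 h at 37 C. Compounds were added as 1:2 dilution series, duplicates. 17-beta-estradiol (0.5nM final) was added for 18 h before CCF4 detection.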
Estrogen receptor (Homo sapiens), sequence (P03372 whole entry, looked up): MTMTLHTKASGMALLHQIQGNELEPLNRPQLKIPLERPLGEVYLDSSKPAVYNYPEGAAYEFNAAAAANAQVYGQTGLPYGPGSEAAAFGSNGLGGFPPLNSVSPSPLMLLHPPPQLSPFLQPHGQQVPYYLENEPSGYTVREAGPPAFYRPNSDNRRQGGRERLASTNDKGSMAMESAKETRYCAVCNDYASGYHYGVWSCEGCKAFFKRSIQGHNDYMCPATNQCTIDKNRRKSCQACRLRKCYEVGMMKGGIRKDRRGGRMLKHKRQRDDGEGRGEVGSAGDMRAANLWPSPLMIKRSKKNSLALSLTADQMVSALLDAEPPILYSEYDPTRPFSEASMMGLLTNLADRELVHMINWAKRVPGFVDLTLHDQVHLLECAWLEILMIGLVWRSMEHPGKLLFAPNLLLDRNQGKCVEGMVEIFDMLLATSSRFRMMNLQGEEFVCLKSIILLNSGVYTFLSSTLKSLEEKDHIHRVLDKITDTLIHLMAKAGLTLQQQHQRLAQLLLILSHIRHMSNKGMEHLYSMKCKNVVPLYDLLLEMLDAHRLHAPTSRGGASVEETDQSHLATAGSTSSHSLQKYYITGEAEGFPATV

Assay [23] shares this target. In words: qHTS assay for small molecule agonists of estrogen receptor alpha signaling (AID 588514; calls by dose curve; note: potency is the fitted concentration of half-maximal effect; nearly all actives have a fitted effect of over 70% in size). In a few lines: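 Reporter-gene assay. […] controls beta-lactamase in HEK 293 GripTite cells; after 18 hrs with compound, CCF4 substrate is added for 2 hrs and fluorescence is read.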
Assay [24] deals with Androgen receptor (Homo sapiens) (UniProt P10275). Briefly: qHTS assay for small molecule antagonists of androgen receptor signaling (AID 588516; active = well fitted curve in the direction sought with a large enough effect in the signal ratio, with a control signal flat, not every such curve was filed as active; inconclusive = small, poorly fitted or top-dose-only effect, or effect the other way, or a change in a side signal; inactive = no such curve, though single readings can be large or run the other way; the % refers to the signal ratio; note: potency is the fitted concentration of half-maximal effect). In a few lines:
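Antagonist-mode qHTS: inhibition of R1881 (10 nM)-driven beta-lactamase expression in GripTite HEK 293 cells is measured after 16 h; values are Hill-derived IC50s normalized between R1881 and DMSO wells.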

The source made the active and inactive calls. Unless noted, calls come from the whole dose curve; as a rule, active = well fitted curve in the direction sought with a large enough effect; inconclusive = small, poorly fitted or top-dose-only effect, or another doubt; inactive = no such curve, though single readings can be large; an effect the other way counts as inactive or inconclusive.

Androgen receptor (Homo sapiens), sequence (P10275 whole entry, looked up): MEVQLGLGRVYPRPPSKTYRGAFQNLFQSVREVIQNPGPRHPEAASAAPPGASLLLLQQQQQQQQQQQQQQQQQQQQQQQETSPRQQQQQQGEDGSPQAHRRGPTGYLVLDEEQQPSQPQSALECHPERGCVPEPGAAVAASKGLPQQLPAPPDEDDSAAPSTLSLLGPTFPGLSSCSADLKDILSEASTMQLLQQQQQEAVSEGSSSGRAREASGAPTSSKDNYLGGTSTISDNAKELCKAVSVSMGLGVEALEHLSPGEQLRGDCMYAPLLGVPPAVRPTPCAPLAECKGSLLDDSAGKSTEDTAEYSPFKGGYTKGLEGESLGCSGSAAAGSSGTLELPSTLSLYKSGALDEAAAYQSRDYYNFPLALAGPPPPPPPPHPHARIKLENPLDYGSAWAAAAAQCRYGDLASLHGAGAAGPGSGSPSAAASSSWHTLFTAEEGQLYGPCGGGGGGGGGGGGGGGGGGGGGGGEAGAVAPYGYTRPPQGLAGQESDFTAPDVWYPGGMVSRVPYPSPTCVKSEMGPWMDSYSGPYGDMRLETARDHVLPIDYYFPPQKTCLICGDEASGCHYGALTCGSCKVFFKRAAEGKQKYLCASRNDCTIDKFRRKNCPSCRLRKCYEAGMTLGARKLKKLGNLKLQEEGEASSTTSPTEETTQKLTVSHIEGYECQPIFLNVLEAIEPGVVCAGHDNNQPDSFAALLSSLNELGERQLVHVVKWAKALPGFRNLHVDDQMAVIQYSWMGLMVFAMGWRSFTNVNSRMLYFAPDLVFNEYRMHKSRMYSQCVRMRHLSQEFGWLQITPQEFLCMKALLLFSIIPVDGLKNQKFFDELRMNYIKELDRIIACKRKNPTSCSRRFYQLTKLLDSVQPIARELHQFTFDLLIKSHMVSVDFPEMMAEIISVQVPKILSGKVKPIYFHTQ

For the compound `C[C@H]1CCCC(=O)CCC/C=C/c2cc(O)cc(O)c2C(=O)O1`, the Potency entry in [1], in assay [2], in assay [3], in [4], in assay [5] and in assay [6] was “inactive” in each case. The Potency result in assay [7], in assay [8], in assay [9], in [10], in [11] and in [12] was “inactive” in each case. Also, the Potency result in assay [13], in assay [14], in assay [15], in assay [16], in [17] and in [18] was “inactive” each time. Moreover, the Potency result in [19] and in assay [20] was “inactive” each time. Besides, in assay [21], the call was inactive. The Potency was 14.1 µM [inconclusive] (active) in assay [22], 0.01 µM (active) in assay [23] and 44.7 µM (active) in assay [24].
